TDP1 cell CPT: qHTS for Inhibitors of human tyrosyl-DNA phosphodiesterase 1 (TDP1): qHTS in cells in presence of CPT. chicken DT40 Tdp1-/-;hTDP1 cells + 20 nM CPT, ATP luminescence, 48 h. Potency, µM (doses to about 46.2 µM), for the others: top-dose activity change, negative = growth inhibition, most hits filed as inhibitors. 420,000 tested, 12% active. AID 686979, 2013; note: potency is the fitted concentration of half-maximal effect; nearly all actives have a fitted effect of over 55% in size
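Chicken DT40 Tdp1-/- cells stably complemented with human TDP1 were seeded at 400 cells/well in medium containing 20 nM camptothecin, exposed to pin-transferred compounds, and grown at 37 °C for at least 48 hr. Viability was read as ATP luminescence.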
ELG1 repair inh: qHTS screen for small molecules that inhibit ELG1-dependent DNA repair in human embryonic kidney (HEK293T) cells expressing luciferase-tagged ELG1. HEK293T ELG1-luciferase reporter, luminescence, 16 h; DNA damage induced by 5-fluorouridine. Potency, µM (doses to about 46.1 µM), for the others: at the top dose activity change, negative = inhibition, most hits filed as inhibitors. 330,000 tested, 2.3% active; note: potency is the fitted concentration of half-maximal effect; nearly all actives have a fitted effect of over 55% in size
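Overnight (16 hr) co-exposure of 2,000 cells/well to 5-fluorouridine and compound at 37 °C preceded detection. Luciferase was quantified via ONE-Glo luminescence; loss of signal denotes inhibition.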
IL1B secr inh: qHTS for Inhibitors of Inflammasome Signaling: IL-1-beta AlphaLISA Primary Screen | activity change, % at 57.5 µM | 360,000 tested, 4.7% active | THP-1 LPS/ATP IL-1B secretion, AlphaLISA, 16 h; hits give low values; in the data active = activity change below about -50%; inconclusive = mostly about -30% to -49%
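Secreted IL-1B measured by AlphaLISA bead assay after 16 h compound exposure of THP-1 cells; compounds (final up to 57.5 uM) added 1 h before LPS (250 ng/mL) and ATP (1.25 mM) stimulation; lower signal means less secretion.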
VP16 counter: VP16 counterscreen qHTS for inhibitors of ROR gamma transcriptional activity. Drosophila S2 Gal4-VP16 UAS-luciferase, luminescence, 20 h. 310,000 tested, 3.5% active. Potency, µM (highest dose often 53.6 µM), for the others: top-dose activity, negative = inhibition, usual class: inhibitors;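 note: Gal4-VP16 expression switched on by copper sulfate through the metallothionein promoter; potency is the fitted concentration of half-maximal effect; nearly all actives have a fitted effect of over 50% in size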
TDP1 cell noCPT: qHTS for Inhibitors of human tyrosyl-DNA phosphodiesterase 1 (TDP1): qHTS in cells in absence of CPT. AID 686978, 2013. Potency, µM (top dose mostly 46.2 µM), for inactives: top-dose activity change, negative = growth inhibition, usual class: inhibitors. 420,000 tested, 15% active. DT40 Tdp1-/- hTDP1 cells, no CPT, ATP luminescence, 48 h; note: potency is the fitted concentration of half-maximal effect; nearly all actives have a fitted effect of over 55% in size
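DT40 Tdp1-/-;hTDP1 cells, no CPT (DMSO vehicle only), 400 cells/well; compounds pin-transferred; ≥48 hr, 37 °C; CellTiter-Glo 30 min RT dark, luminescence read.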
RORg inh: qHTS for inhibitors of ROR gamma transcriptional activity; Nuclear receptor ROR-gamma (Mus musculus), P51450; Drosophila S2 Gal4-RORgamma UAS-luciferase reporter, 20 h; 310,000 tested, 5.4% active; Potency, µM (highest dose often 53.6 µM), for inactives: top-dose activity change, negative = inhibition, actives largely listed as inhibitors; note: potency is the fitted concentration of half-maximal effect; nearly all actives have a fitted effect of over 60% in size
Target sequence (P51450 whole entry, looked up, the tested form may be a part): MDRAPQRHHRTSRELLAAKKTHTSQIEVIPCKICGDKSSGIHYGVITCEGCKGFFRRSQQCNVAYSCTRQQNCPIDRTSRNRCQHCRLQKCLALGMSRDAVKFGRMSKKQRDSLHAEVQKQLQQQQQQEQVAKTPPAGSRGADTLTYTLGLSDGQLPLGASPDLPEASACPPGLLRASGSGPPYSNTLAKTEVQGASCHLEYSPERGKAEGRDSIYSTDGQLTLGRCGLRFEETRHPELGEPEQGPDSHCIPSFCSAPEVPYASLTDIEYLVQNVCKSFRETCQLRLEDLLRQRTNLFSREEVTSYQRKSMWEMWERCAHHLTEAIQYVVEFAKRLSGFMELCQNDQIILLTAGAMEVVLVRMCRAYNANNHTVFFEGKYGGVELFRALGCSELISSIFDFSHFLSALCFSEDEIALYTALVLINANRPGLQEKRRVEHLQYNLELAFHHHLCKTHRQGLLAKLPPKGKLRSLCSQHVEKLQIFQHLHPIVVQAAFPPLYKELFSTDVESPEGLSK
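A Gal4/UAS one-hybrid system in insect cells: metallothionein-promoter Gal4–ROR gamma fusion plus Photinus luciferase reporter. Copper sulfate 700 uM final, 20 hr ambient incubation, luminescent detection after 10 min with reagent.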
* marks the source's active call; other numbers are inactive results; ? = inconclusive; / = not tested or not shown; [ ] = dose if it differs, or a comment. In the library only some 21% were active in any assay of this set; here they are far more common. Unless noted, calls come from the whole dose curve; as a rule, active = well fitted curve in the direction sought with a large enough effect; inconclusive = small, poorly fitted or top-dose-only effect, or another doubt; inactive = no such curve, though single readings can be large; an effect the other way counts as inactive or inconclusive. % is set by controls: 0 for no effect and ±100 for the full control effect.

SMILES	TDP1 cell CPT	ELG1 repair inh	IL1B secr inh	VP16 counter	TDP1 cell noCPT	RORg inh
CCc1ccc(S(=O)(=O)NC2CC(C)(C)NC(C)(C)C2)cc1	-11%	-5%	-16	-4%	-22%	2µM*
CCOc1cccc(C2Oc3nc(SC)nnc3-c3ccccc3N2C(C)=O)c1OC (stereo unspecified)	-27%	/	/	/	-26%	/
CC1=C(C(=O)N2CCOCC2)CC(CC(=O)NCC2CCCCC2)C(=O)N1Cc1ccccc1 (stereo unspecified)	2%	/	7	/	-8%	/
CCS(=O)(=O)c1nc(S(=O)(=O)c2ccc(C)cc2)c(NC)s1	1%	/	/	/	2%	/
C[C@@H]1CCCCO[C@H](CN(C)C(=O)c2ccccc2)[C@@H](C)CN([C@H](C)CO)C(=O)c2cc(NC(=O)c3ccncc3)ccc2O1	8%	/	19	/	12%	/
C/C(Cn1nc([N+](=O)[O-])cc1C)=N\NC(=O)COc1ccccc1[N+](=O)[O-]	-8%	-4%	10	?	13%	2%
O=C(CSc1nnc(C2CC2)n1-c1ccccc1)NCCc1ccccc1	0%	1%	-10	-1%	-24%	-9%
Cc1ccc(OCCn2cc(C(=S)N3CCCC3)c3ccccc32)cc1C	8.2µM*	17%	-15	-2%[0.365 µM]	4.1µM*	6.3µM*
CCCNC(=S)Nc1ccc(F)cc1F	-1%	16µM*	27	9%	?	?
O=C(Nc1ccc(Cl)cc1)Nc1cc([N+](=O)[O-])ccc1F	-3%	13µM*	13	?	-26%	?
Nn1c(SCC(=O)NCCCc2ccccc2)nnc1-c1cccnc1	-24%	-5%	-5	-16%	-8%	20%
O=C(c1cccc(Cl)c1)N1CCN(c2ccccn2)CC1	-25%	7%	0	-5%	-26%	-12%
COc1ccc(C(CNC(=O)c2cccc(S(=O)(=O)N3CCCC(C)C3)c2)N(C)C)cc1 (stereo unspecified)	?	2%	-55*	/	-23%	/
COC(=O)c1ccc(NC(=S)NCCc2ccccc2)cc1	?	-14%	83	-3%	?	?
Cc1ccc([N+](=O)[O-])cc1S(=O)(=O)Nc1ccc(-c2ccc(N3CCOCC3)nn2)cc1	-1%	16%	4	/	-1%	/
CN1CCN(C(=O)C2CCCN(c3ncnc4c3nc3n4CCCCC3)C2)CC1 (stereo unspecified)	-10%	13%	2	?	17%	-7%
Cc1ccc(CN2CCC(Oc3cccc(C(=O)N(C)CCN(C)C)c3)CC2)cc1C	?	-7%	-65*	-1%	?	-8%
O=C1CN(c2nc(-c3ccccc3)c3cc(Cl)ccc3n2)c2ccccc2N1	16µM*	20%	7	-24%	21µM*	13%
O=C(CSc1nnnn1-c1ccccc1)Nc1ccc(N2CCOCC2)cc1	6%	0%	19	-10%	-13%	1%

Source: PubChem BioAssay
